Only some compounds are listed: those with a hit (about 15% of all), similar ones and a draw of the others.
ELG1 repair inh: blocks ELG1-dependent DNA repair in HEK293T cells. HEK293T ELG1-luciferase reporter, luminescence, 16 h; DNA damage induced by 5-fluorouridine. Potency, µM (series often up to 46.1 µM), for the others: at the top dose activity change, negative = inhibition, actives largely listed as inhibitors. 330,000 tested, 2.3% active. AID 504467; note: nearly all actives have a fitted effect of over 55% in size
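Quantitative HTS, concentration-response format. 2,000 cells/well co-treated with 5-fluorouridine and compound, 16 hr in 5% CO2 at 37 °C; ONE-Glo luminescence read after 30 min.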
ALOX12 inh: inhibitors of human 12S-lipoxygenase ALOX12 | P18054 | purified 12hLO, xylenol orange hydroperoxide absorbance | Potency, µM (titrated, usually from 108 µM), without a hit: at the highest dose activity change, negative = inhibition, most hits filed as inhibitors | 580,000 tested, 1.1% active | AID 1671190
Target sequence (P18054 whole entry, looked up): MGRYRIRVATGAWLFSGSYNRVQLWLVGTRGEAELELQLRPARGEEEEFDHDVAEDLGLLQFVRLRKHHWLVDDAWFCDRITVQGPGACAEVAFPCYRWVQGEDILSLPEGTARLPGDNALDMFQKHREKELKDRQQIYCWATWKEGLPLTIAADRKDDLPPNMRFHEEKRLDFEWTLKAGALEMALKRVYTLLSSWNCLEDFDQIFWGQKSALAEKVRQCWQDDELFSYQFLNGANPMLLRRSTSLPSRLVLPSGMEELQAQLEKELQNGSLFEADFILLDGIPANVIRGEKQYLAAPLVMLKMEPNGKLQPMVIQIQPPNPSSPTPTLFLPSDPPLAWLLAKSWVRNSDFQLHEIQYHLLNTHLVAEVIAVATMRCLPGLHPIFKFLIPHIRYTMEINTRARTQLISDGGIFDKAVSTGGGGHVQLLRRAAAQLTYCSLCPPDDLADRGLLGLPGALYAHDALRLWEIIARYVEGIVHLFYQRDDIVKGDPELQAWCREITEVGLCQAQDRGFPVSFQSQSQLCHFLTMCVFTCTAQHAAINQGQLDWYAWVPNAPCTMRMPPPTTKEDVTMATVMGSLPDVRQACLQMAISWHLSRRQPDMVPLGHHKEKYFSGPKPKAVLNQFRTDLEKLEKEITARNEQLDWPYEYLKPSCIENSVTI
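Purified human 12hLO at 150 nM in 25 mM Hepes, 0.01% Triton X-100, pH 7.0, preincubated 15 min at room temperature with compound. Reaction started with 40 uM arachidonic acid, 30 min at room temperature. Hydroperoxide measured by Fe-xylenol orange, 573/405 nm absorbance ratio.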
DT40 TDP1 no CPT: qHTS for Inhibitors of human tyrosyl-DNA phosphodiesterase 1 (TDP1): qHTS in cells in absence of CPT. AID 686978, 2013. Potency, µM (series often up to 46.2 µM), for inactives: at the highest dose activity change, negative = growth inhibition, hits mostly inhibitors. DT40 Tdp1-/- hTDP1 cells, no CPT, ATP luminescence, 48 h. 420,000 tested, 15% active; note: nearly all actives have a fitted effect of over 55% in size
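No-CPT arm: Tdp1-/-;hTDP1 DT40 cells (400/well) plus compounds, incubated ≥48 hr at 37 °C. Readout CellTiter-Glo luminescence.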
TDP1 cell CPT: DT40-hTDP1 cell growth loss with CPT. chicken DT40 Tdp1-/-;hTDP1 cells + 20 nM CPT, ATP luminescence, 48 h. Potency, µM (series often up to 46.2 µM), inactives show at the highest dose activity change, negative = growth inhibition, actives largely listed as inhibitors. 420,000 tested, 12% active. AID 686979; note: nearly all actives have a fitted effect of over 55% in size
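Chicken DT40 Tdp1-/- cells stably complemented with human TDP1 were seeded at 400 cells/well in medium containing 20 nM camptothecin, exposed to pin-transferred compounds, and grown at 37 °C for at least 48 hr. Viability was read as ATP luminescence.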
Gal4-VP16 FLuc: counter-screen for ROR gamma inhibitors: Gal4-VP16 reporter. Drosophila S2 Gal4-VP16 UAS-luciferase, luminescence, 20 h. Potency, µM (top dose mostly 53.6 µM), inactives show at the top dose activity, negative = inhibition, actives largely listed as inhibitors. 310,000 tested, 3.5% active;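 note: Gal4-VP16 expression switched on by copper sulfate through the metallothionein promoter; nearly all actives have a fitted effect of over 50% in size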
RORgamma inh: blocks mouse ROR gamma transcriptional activity; AID 2551; Potency, µM (doses to about 53.6 µM), for inactives: top-dose activity change, negative = inhibition, usual class: inhibitors; Drosophila S2 Gal4-RORgamma UAS-luciferase reporter, 20 h; 310,000 tested, 5.4% active; P51450; note: nearly all actives have a fitted effect of over 60% in size
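In this cell-based reporter format, copper sulfate (700 uM final) drives Gal4–ROR gamma fusion expression from a metallothionein promoter in Drosophila Schneider cells; compounds preincubated 1 hr, reporter read after 20 hr at ambient temperature.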
* = called active by the depositor; [ ] = dose if it differs, or a comment. Calls come from the whole dose curve; as a rule, active = well fitted curve in the direction sought with a large enough effect; inconclusive = small, poorly fitted or top-dose-only effect, or another doubt; inactive = no such curve, though single readings can be large; an effect the other way counts as inactive or inconclusive. % is set by controls: 0 for no effect and ±100 for the full control effect; potency is the fitted concentration of half-maximal effect.

For Cc1ccc(SC(=O)COc2ccccc2Cl)cc1 the results were ALOX12 inh 5%.
Screening Cc1ccn2c(CN3CCOCC3)c(-c3ccccc3)nc2c1 returned ELG1 repair inh inconclusive, ALOX12 inh 0%, DT40 TDP1 no CPT inconclusive, TDP1 cell CPT -29%, Gal4-VP16 FLuc -2% and RORgamma inh -52%.
For Cc1coc(C)c1C(=O)CC1(O)C(=O)N(Cc2ccccc2)c2ccccc21 (stereo not given) the results were ALOX12 inh inconclusive, DT40 TDP1 no CPT 23µM*, TDP1 cell CPT 16µM*, Gal4-VP16 FLuc inconclusive and RORgamma inh inconclusive.
Cc1nc2nc(CC(=O)Nc3ccccc3F)nn2c(C)c1Cc1ccc(Cl)cc1 was read as ALOX12 inh -26%.
For Cc1c(Cl)cccc1-n1ncc(C(=O)Nc2ccc(Br)cc2F)c1C1CCNCC1 the results were ALOX12 inh inconclusive, DT40 TDP1 no CPT 5.2µM* and TDP1 cell CPT 4.1µM*.
`C=CCNCCOCCOc1ccc(Cl)cc1C(C)(C)C` gave ELG1 repair inh 8%, ALOX12 inh inconclusive, DT40 TDP1 no CPT 26µM*, TDP1 cell CPT 18µM*, Gal4-VP16 FLuc -1% and RORgamma inh -1%.
`O=C(CN(C1CCCCC1)S(=O)(=O)c1ccc(F)cc1)NCC1CCCO1` (stereo not given) gave ALOX12 inh -8%, DT40 TDP1 no CPT 7.3µM* and TDP1 cell CPT 8.2µM*.
For Cc1ccc(S(=O)(=O)NC(C(=O)Oc2ccc3c(C(F)(F)F)cc(=O)oc3c2)c2ccccc2)cc1 (stereo not given) the results were ELG1 repair inh -12%, ALOX12 inh 50µM*, DT40 TDP1 no CPT -17%, TDP1 cell CPT -15%, Gal4-VP16 FLuc -35% and RORgamma inh 29%.
COc1cc(/C(C)=N\NC(N)=S)cc(OC)c1OC was read as ELG1 repair inh inconclusive, ALOX12 inh -27%, DT40 TDP1 no CPT 5%, TDP1 cell CPT -6%, Gal4-VP16 FLuc inconclusive and RORgamma inh 5.6µM*.
`Cc1ccc(NC(=O)C2(Cc3ccccc3)CCCCC(=O)N2)cc1` (stereo not given) gave ALOX12 inh -3%.
`c1cnc2[nH]cc(-c3nc4ccncc4[nH]3)c2c1` gave ALOX12 inh 41%[176 µM].
Screening COc1cc(C(=O)NCCCN2CCCC2=O)ccc1OCc1ccc(Cl)cc1Cl returned ELG1 repair inh inconclusive, ALOX12 inh inconclusive, DT40 TDP1 no CPT 18µM* and TDP1 cell CPT 13µM*.
O=C(O)CNC(=O)CNC(=O)CCn1c(-c2ccccc2)cc2ccccc21 was read as ALOX12 inh -9%.
Screening O=C(NCc1ccccn1)C1C2C=CC(C2)C1C(=O)Nc1ccc(F)cc1 (stereo not given) returned ELG1 repair inh 2%, ALOX12 inh 153%, DT40 TDP1 no CPT -1%, TDP1 cell CPT 3%, Gal4-VP16 FLuc 11% and RORgamma inh 16%.
`CC(=O)Nc1ccc(C2(C(=O)N3CCN(c4ccccn4)CC3)CCCCC2)cc1` gave ALOX12 inh 18%.
COc1ccc(-c2ccc(C(C)=O)cc2)cc1[C@H]1[C@@H]2C=CCC[C@@]2(C)C(=O)N1Cc1ccccc1 was read as ELG1 repair inh 21µM*, ALOX12 inh -10%, DT40 TDP1 no CPT -83%, TDP1 cell CPT inconclusive, Gal4-VP16 FLuc 4% and RORgamma inh 27%.
`CC(C)C[C@H]1COCCS(=O)(=O)N1Cc1cccc(Cl)c1` gave ALOX12 inh 12%, DT40 TDP1 no CPT inconclusive and TDP1 cell CPT 15µM*.
`O=C(CN1CCN(c2ccccc2)CC1)Nc1ccccc1C(F)(F)F` gave ELG1 repair inh -11%, ALOX12 inh 0%, DT40 TDP1 no CPT inconclusive, TDP1 cell CPT inconclusive, Gal4-VP16 FLuc 0% and RORgamma inh -20%.
CCC/C(C)=N/NC(=O)c1ccccc1O was read as ELG1 repair inh 12%, ALOX12 inh -21%, DT40 TDP1 no CPT inconclusive, TDP1 cell CPT 6%, Gal4-VP16 FLuc inconclusive and RORgamma inh inconclusive.
COc1cccc(Cn2c(=O)c(-c3cccs3)nc3cnc(N4CCOCC4)nc32)c1 was read as ALOX12 inh inconclusive, DT40 TDP1 no CPT 3%, TDP1 cell CPT -23%, Gal4-VP16 FLuc -6% and RORgamma inh 24%.
For CCOC(=O)[C@@H]1[C@H]2COc3ccc(Br)cc3[C@@H]2N2C(=O)N(c3ccc(C(F)(F)F)cc3)C(=O)[C@@]12C the results were ELG1 repair inh -21%, ALOX12 inh -3%, DT40 TDP1 no CPT 23µM*, TDP1 cell CPT 21µM*, Gal4-VP16 FLuc -1% and RORgamma inh -22%.
For COc1cccc2[nH]c(C(=O)NCc3ccc4c(c3)CCN4C(=O)c3ccc(F)cc3)cc12 the results were ALOX12 inh -19%, DT40 TDP1 no CPT inconclusive and TDP1 cell CPT inconclusive.
For CNS(=O)(=O)c1cccc(C(=O)NCC(c2cccs2)N(C)C)c1 (stereo not given) the results were ELG1 repair inh 0%, ALOX12 inh -7%, DT40 TDP1 no CPT -1%, TDP1 cell CPT 2%, Gal4-VP16 FLuc -3% and RORgamma inh -2%.
For O=C(NCCc1nc2ccccc2[nH]1)/C(=C/c1ccco1)NC(=O)c1ccc(Br)cc1 the results were ELG1 repair inh -16%, ALOX12 inh 4%, DT40 TDP1 no CPT inconclusive, TDP1 cell CPT 23µM*, Gal4-VP16 FLuc 11% and RORgamma inh 12%.
For O=C(/C=C/c1ccccc1)Nc1cccnc1 the results were ELG1 repair inh inconclusive, ALOX12 inh 18%, DT40 TDP1 no CPT -22%, TDP1 cell CPT -4%, Gal4-VP16 FLuc -11% and RORgamma inh 2%.
Screening Cc1ccc(C(=O)N2CC(C(=O)NCCc3ccncc3)C3(CCOCC3)C2)cc1C (stereo not given) returned ALOX12 inh -5%.
CCOC(=O)c1c(C)oc2c1c(C(c1ccccc1)N1CCOCC1)c(O)c1ccccc12 (stereo not given) was read as ELG1 repair inh inconclusive, ALOX12 inh -10%, DT40 TDP1 no CPT 18µM*, TDP1 cell CPT inconclusive, Gal4-VP16 FLuc 10µM* and RORgamma inh inconclusive.
`C=CCNC(=S)N/N=C1\CCS(=O)(=O)c2ccccc21` gave ELG1 repair inh inconclusive, ALOX12 inh inconclusive, DT40 TDP1 no CPT -4%, TDP1 cell CPT 0%, Gal4-VP16 FLuc inconclusive and RORgamma inh 18µM*.
Screening S=c1sc2c(N3CCN(Cc4ccccc4)CC3)ncnc2n1-c1ccccc1 returned ELG1 repair inh -7%, ALOX12 inh 14%, DT40 TDP1 no CPT 23µM*, TDP1 cell CPT 16µM*, Gal4-VP16 FLuc 0% and RORgamma inh 2%.
Screening COC(=O)COc1ccc(-c2nccc(-c3ccc(Br)cc3)n2)cc1 returned ELG1 repair inh -6%, ALOX12 inh 6%, DT40 TDP1 no CPT inconclusive, TDP1 cell CPT 21µM*, Gal4-VP16 FLuc -24% and RORgamma inh -5%.
O=C1Nc2ccccc2NC(c2cccc(Br)c2)=C1N(C(=O)C(=O)c1cccs1)c1ccccc1 was read as ALOX12 inh -10%.

Screening data: PubChem, National Center for Advancing Translational Sciences (NCATS)
